Compound activity (PubChem BioAssay)
AID inhibitor – Primary qHTS assay for inhibitors of Activation Induced Cytidine Deaminase (AID): AID signal; Single-stranded DNA cytosine deaminase (Homo sapiens), Q9GZX7; AID deamination FRET fluorescence, UDG-coupled, 4 h; Potency, µM (highest dose often 115 µM), actives largely listed as inhibitors; actives 0.32% (n = 91,000); also: nearly all actives have a fitted effect of over 25% in size
Target sequence (Q9GZX7 whole entry, looked up): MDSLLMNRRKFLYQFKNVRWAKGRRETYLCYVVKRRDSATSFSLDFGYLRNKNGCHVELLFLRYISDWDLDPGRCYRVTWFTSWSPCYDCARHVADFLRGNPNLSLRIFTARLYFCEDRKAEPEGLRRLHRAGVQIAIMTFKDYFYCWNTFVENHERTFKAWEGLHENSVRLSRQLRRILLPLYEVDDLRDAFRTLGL
UDG counterscr – Primary qHTS assay for inhibitors of Activation Induced Cytidine Deaminase (AID): UDG Counterscreen signal; Uracil-DNA glycosylase; FRET deamination/UDG coupled assay, UDG read, 4 h; Potency, µM (series often up to 115 µM), for the others: top-dose activity change, negative = inhibition, usual class: inhibitors; actives 0.14% (n = 91,000); AID 1347430, 2020; also: nearly all actives have a fitted effect of over 65% in size
The depositor's hits bear a star; i = inactive; ? = inconclusive. Rows were chosen to be rich in hits. Some 0.4% of all compounds tested hit in one or more screens of this group. Calls follow the shape of the dose curve; as a rule, active = well fitted curve in the direction sought with a large enough effect; inconclusive = small, poorly fitted or top-dose-only effect, or another doubt; inactive = no such curve, though single readings can be large; an effect the other way counts as inactive or inconclusive. % is scaled to controls: 0 for no effect and ±100 for the full control effect; potency is read from the fitted curve at half-maximal effect.

SMILES | AID inhibitor | UDG counterscr
N[C@@H](CCl)C(=O)O | i | -4%
CCCC12CN3CC(C)(CN(C1)C3c1c(C)[nH]c(=O)[nH]c1=O)C2=O (stereo unspecified) | 10µM* | -29%
Cc1ccc(-n2c(/C=C\c3ccc(F)cc3)nc3ccccc3c2=O)cc1Cl | ? | 89µM*
C1CCN(c2nc(N/N=C3\CN4CCC3CC4)nc(N3CCCCC3)n2)CC1 | i | -1%
NC(Cc1cc(O)c(O)cc1O)C(=O)O (stereo unspecified) | 14µM* | -2%
CN(N=O)c1ccc(O)c(O)c1 | 25µM* | -7%
N#CCCNCc1cccnc1 | i | -2%
COc1cccc(C2SCC(=O)Nc3c2c(C)nn3C)c1OC (stereo unspecified) | i | -1%
CN1CC[C@@]2(C)c3cc(O)ccc3N(C)C12 (stereo partly specified) | 11µM* | -4%
CC(Cc1ccc(Cl)cc1)NC(=O)CCCNC(=O)C1CC1 (stereo unspecified) | i | 2%
Cc1cccc(/C=C/c2nc3ccccc3c(=O)n2-c2cccc(O)c2)c1 | i | 1%
Cc1[nH]nc2c1C(c1ccc3c(c1)OCCO3)SCC(=O)N2 (stereo unspecified) | i | -2%
C[C@@H]1[C@@H]2Cc3ccc(O)cc3[C@@]1(C)CCN2CC1CC1 | i | 0%
O=c1c2ccccc2nc(/C=C/c2cccc3ccccc23)n1-c1ccccc1Cl | ? | 89µM*
COc1ccc2[nH]c(C)c(CCNCCC3=C(C)CCCC3(C)C)c2c1 | i | -3%
CCCCC12CN3CC(C)(CN(C1)C3c1ccccn1)C2=O (stereo unspecified) | i | 2%
C=CCN1CCN(C(=O)Cc2ccc(F)cc2)CC1 | i | 4%
Cc1ccccc1-n1c(/C=C/c2ccccc2F)nc2ccccc2c1=O | i | -11%
